Experimental data: PubChem BioAssay (Tox21)
Results filed as inconclusive are left out. The source made the active and inactive calls. Unless noted, the call rests on the fitted dose curve.

Experiments:
[1] = Nuclear factor erythroid 2-related factor 2/antioxidant responsive element (Nrf2/ARE) small molecule agonists: qHTS cell viability counter screen in human keratinocytes (AID 1919968; active means well fitted curve in the direction sought with a large enough effect in the repeat runs; an effect the other way counts as inactive or inconclusive; further: nearly all actives have a fitted effect of over 55% in size)
In short: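 CellTiter-Fluor fluorescence, read 1 h after reagent, gave viability in the same wells as the ARE-luciferase assay. KeratinoSens cells (1,500/well) had 23 h compound exposure at 37 C/5% CO2 following 5 h plating.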

[2] = Nuclear factor erythroid 2-related factor 2/antioxidant responsive element (Nrf2/ARE) small molecule agonists: luciferase reporter gene qHTS assay in human keratinocytes (AID 1919969); further: nearly all actives have a fitted effect of over 35% in size; further: potency means the concentration at half of the fitted maximal effect
[3] = biological target: Gonadotropin-releasing hormone receptor (Homo sapiens) (UniProt P30968); assay: Human gonadotropin-releasing hormone receptor (GnRHR) small molecule agonists, calcium flux assay in GnRHR-HEK293 cells (AID 1920063); further: nearly all actives have a fitted effect of over 35% in size
Gonadotropin-releasing hormone receptor (Homo sapiens), sequence (P30968 whole entry, looked up): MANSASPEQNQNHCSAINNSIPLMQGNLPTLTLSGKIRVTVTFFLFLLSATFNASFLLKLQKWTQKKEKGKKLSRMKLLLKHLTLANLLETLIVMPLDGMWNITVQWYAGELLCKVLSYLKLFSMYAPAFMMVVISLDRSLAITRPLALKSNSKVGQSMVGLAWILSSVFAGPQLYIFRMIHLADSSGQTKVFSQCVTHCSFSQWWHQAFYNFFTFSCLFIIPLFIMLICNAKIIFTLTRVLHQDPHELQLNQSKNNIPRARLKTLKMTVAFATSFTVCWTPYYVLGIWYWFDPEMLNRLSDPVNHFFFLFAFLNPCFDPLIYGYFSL
In short: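 Agonist mode: compounds at 15 concentrations, in triplicate, went onto calcium dye-loaded GnRHR-HEK293 cells. Intracellular calcium was then followed as 480/540 nm fluorescence at 1 s intervals over 3 min.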

[4] = biological target: KiSS-1 receptor (Homo sapiens) (UniProt Q969F8); assay: Human kisspeptin (KISS1R) small molecule agonists, calcium flux assay in KISS1R-HEK293 cells (AID 1920064; active means well fitted curve in the direction sought with a large enough effect in the repeat runs; an effect the other way counts as inactive or inconclusive)
KiSS-1 receptor (Homo sapiens), sequence (Q969F8 whole entry, looked up): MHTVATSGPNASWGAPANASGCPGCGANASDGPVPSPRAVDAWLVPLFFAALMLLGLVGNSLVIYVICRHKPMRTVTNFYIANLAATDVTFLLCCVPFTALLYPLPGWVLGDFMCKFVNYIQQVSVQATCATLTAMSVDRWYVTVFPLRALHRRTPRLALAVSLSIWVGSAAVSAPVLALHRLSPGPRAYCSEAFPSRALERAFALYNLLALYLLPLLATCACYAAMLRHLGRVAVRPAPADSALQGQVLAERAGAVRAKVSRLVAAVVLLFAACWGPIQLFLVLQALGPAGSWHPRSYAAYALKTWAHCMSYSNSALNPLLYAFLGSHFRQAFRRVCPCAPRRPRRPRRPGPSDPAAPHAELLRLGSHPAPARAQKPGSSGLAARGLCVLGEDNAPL
In short: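 Agonist mode: intracellular calcium rise tracked at 1 s intervals over 3 min (480/540 nm) immediately after compound addition to dye-loaded KISS1R-HEK293 stable cells. Each compound tested at 15 concentrations in triplicate.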

[5] = G protein-coupled receptor (GPCR) small molecule agonists, calcium flux assay: HEK293 wild type cell line counter screen (AID 1920065)
In short: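 Calcium flux counter screen: compound added in agonist mode at 15 concentrations in triplicate to dye-loaded parental HEK293 cells. Fluorescence (480/540) read kinetically for 3 min; ATP served as positive control.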

[6] = p53 small molecule agonists, cell-based qHTS assay with human liver microsomes (AID 1963577);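 further: p53 response element beta-lactamase reporter cells with liver microsomes plus NADPH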
In short: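 In this qHTS, p53 response-element beta-lactamase cells receive test compound together with a microsome/NADPH activating system (0.5 mg/mL final each) and are incubated 16 h at 37 C before LiveBLAzer fluorescence detection.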

[7] = p53 small molecule agonists, cell-based qHTS assay with rat liver microsomes (AID 1963578)
In short: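 Agonist mode in p53RE-bla reporter cells, with compounds co-incubated 16 h at 37 C alongside 0.5 mg/mL rat liver microsomes and 0.5 mg/mL NADPH (final), followed by a 2 h LiveBLAzer detection step.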

[8] = p53 small molecule agonists, cell-based qHTS assay with human liver microsomes: qHTS cell viability counter screen (AID 1963579); further: nearly all actives have a fitted effect of over 45% in size
In short: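 Metabolically activated exposure: compounds, human liver microsomes and NADPH (0.5 mg/mL final apiece) were added to p53RE-bla cells seeded 5 h earlier, left 16 h at 37 C, and then assessed for viability by CellTiter-Glo luminescence.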

[9] = p53 small molecule agonists, cell-based qHTS assay with rat liver microsomes: qHTS cell viability counter screen (AID 1963580); further: nearly all actives have a fitted effect of over 45% in size
In short: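 Cytotoxicity counter screen: intracellular ATP read by CellTiter-Glo luminescence in the p53 reporter wells. HCT-116 p53RE-bla cells were treated for 16 h at 37 C alongside rat liver microsomes and NADPH, each 0.5 mg/mL final.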

[10] = p53 small molecule agonists, cell-based qHTS assay: qHTS cell viability counter screen (AID 1963581); further: nearly all actives have a fitted effect of over 45% in size
In short: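 Counter screen read by CellTiter-Glo luminescence (ATP content, 30 min at room temperature), run in the same wells as the beta-lactamase reporter read. HCT-116 p53RE-bla cells saw compounds for 16 h at 37 C.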

[11] = p53 small molecule agonists, cell-based qHTS assay (AID 1963582; active means well fitted activation curve with a large enough effect in the signal ratio in the repeat runs, not every such curve was filed as active; the % refers to the signal ratio)
In short: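 Read-out is beta-lactamase FRET fluorescence after 2 h at room temperature with LiveBLAzer B/G substrate. p53 response element-bla cells were treated 16 h at 37 C with compounds in DMSO, added 5 h after seeding.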

[12] = biological target: 5-hydroxytryptamine receptor 2A (Homo sapiens) (UniProt P28223); assay: 5-hydroxytryptamine receptor 2A (HTR2A) small molecule antagonists, cell-based qHTS assay (AID 1963586); further: nearly all actives have a fitted effect of over 45% in size
5-hydroxytryptamine receptor 2A (Homo sapiens), sequence (P28223 whole entry, looked up): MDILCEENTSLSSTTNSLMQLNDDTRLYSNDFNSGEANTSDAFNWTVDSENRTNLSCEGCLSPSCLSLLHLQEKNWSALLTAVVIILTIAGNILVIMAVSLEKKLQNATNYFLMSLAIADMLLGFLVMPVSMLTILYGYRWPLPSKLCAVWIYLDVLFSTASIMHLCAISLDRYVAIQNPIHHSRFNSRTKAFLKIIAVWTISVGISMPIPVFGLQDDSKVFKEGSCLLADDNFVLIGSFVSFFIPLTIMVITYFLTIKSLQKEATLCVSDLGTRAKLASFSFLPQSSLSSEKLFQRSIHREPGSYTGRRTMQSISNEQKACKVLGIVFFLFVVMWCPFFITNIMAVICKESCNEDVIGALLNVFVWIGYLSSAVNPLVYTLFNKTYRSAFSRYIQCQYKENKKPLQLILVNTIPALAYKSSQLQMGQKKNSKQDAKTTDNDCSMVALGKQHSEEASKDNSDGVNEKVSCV
In short: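 CHO cells stably expressing human HTR2A were plated for 18 h at 37 C, then loaded with calcium dye for 1 h. Compounds were preincubated 5 min at room temperature before DOI (4 nM solution) was added. Kinetic fluorescence was read for 3 min.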

[13] = biological target: 5-hydroxytryptamine receptor 2A (Homo sapiens) (UniProt P28223); assay: 5-hydroxytryptamine receptor 2A (HTR2A) small molecule agonists, cell-based qHTS assay (AID 1963587); further: nearly all actives have a fitted effect of over 30% in size
In short: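 Kinetic calcium-flux fluorescence (2 min, 1 sec intervals) after compound addition in agonist mode. HTR2A-CHO cells were cultured 18 h, then dye-loaded 1 h at 37 C.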

[14] = biological target: Muscarinic acetylcholine receptor M1 (Homo sapiens) (UniProt P11229); assay: Cholinergic receptor muscarinic 1 (CHRM1) small molecule antagonists, cell-based qHTS assay (AID 1963588); further: nearly all actives have a fitted effect of over 40% in size; further: potency means the concentration at half of the fitted maximal effect
Muscarinic acetylcholine receptor M1 (Homo sapiens), sequence (P11229 whole entry, looked up): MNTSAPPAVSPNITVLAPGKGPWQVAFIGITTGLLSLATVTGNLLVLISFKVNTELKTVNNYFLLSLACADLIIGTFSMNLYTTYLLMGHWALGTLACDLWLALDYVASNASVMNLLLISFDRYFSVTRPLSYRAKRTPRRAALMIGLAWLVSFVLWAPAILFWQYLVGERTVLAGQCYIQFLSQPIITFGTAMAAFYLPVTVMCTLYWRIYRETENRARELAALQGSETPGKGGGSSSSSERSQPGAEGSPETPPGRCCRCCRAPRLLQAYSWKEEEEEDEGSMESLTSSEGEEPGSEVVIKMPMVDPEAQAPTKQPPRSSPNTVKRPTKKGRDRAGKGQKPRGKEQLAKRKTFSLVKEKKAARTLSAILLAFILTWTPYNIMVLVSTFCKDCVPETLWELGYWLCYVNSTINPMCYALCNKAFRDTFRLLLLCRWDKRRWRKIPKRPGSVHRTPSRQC
In short: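 Compounds were tested at 15 concentrations in three independent runs. Dye-loaded CHRM1-CHO cells were exposed 5 min at room temperature before stimulation by acetylcholine added at 50nM. Intracellular calcium was read kinetically on FDSS for 3 min.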

[15] = cAMP Responsive Elements (CRE) small molecule agonists, cell-based qHTS assay (AID 1963590)
In short: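 Agonist mode: compound added to CRE-bla HEK 293T cells (2,000/well, 18 h after plating) for 3 h at 37 C/5% CO2. Reporter activity detected via FRET beta-lactamase substrate, 2 h room-temperature loading.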

[16] = cAMP Responsive Elements (CRE) small molecule antagonists, cell-based qHTS assay (AID 1963591; active means well fitted inhibition curve with a large enough effect in the signal ratio in the repeat runs, not every such curve was filed as active; the % refers to the signal ratio)
In short: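 Antagonist mode: compounds are added alongside the adenylyl cyclase activator NKH477 (0.25 uM final) to CRE-bla HEK293T cells for 3 h. LiveBLAzer FRET substrate, 2 h at room temperature, reports bla expression.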

[17] = biological target: Beta-2 adrenergic receptor (Homo sapiens) (UniProt P07550); assay: Adrenergic beta2 receptor (ADRB2) small molecule antagonists, cell-based qHTS assay (AID 1963592); further: series mostly up to about 92 µM; nearly all actives have a fitted effect of over 50% in size
Beta-2 adrenergic receptor (Homo sapiens), sequence (P07550 whole entry, looked up): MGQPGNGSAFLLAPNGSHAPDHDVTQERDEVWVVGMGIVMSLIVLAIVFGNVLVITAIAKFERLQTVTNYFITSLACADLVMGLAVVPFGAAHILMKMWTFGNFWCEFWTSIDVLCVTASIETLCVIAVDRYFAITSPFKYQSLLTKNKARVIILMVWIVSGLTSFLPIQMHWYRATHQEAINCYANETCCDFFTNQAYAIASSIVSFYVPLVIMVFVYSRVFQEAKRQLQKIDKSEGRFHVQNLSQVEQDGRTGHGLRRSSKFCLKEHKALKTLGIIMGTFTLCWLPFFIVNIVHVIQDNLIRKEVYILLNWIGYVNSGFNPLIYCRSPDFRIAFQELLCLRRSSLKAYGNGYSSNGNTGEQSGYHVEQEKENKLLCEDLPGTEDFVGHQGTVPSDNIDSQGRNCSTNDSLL
In short: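 Assay format: CHO-ADRB2 cells, 18-20hr seeding at 37C/5% CO2, then compound plus 1nM isoproterenol agonist mix for 0.5hr RT. Homogeneous time-resolved fluorescence cAMP detection after 1hr, expressed as 665/615 nm ratio.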

[18] = biological target: D(2) dopamine receptor (Homo sapiens) (UniProt P14416); assay: Dopamine D2 receptor (DRD2) small molecule agonists, cell-based qHTS assay (AID 1963594); further: nearly all actives have a fitted effect of over 35% in size
D(2) dopamine receptor (Homo sapiens), sequence (P14416 whole entry, looked up): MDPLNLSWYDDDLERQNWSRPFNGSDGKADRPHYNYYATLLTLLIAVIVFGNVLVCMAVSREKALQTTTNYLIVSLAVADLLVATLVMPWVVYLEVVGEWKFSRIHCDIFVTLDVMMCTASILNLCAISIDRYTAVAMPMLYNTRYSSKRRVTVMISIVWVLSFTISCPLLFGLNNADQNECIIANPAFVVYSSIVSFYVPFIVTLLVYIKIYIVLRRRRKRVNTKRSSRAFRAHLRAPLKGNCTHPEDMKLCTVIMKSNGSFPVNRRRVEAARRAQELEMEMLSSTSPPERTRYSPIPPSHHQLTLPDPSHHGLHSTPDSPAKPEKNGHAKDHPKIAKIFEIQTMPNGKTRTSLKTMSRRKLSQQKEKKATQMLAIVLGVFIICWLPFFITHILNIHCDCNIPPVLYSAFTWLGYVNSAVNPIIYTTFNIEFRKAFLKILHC
In short: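 cAMP accumulation in DRD2-HEK293 cells measured by HTRF after 1 h detection; compounds added 10 min before NKH477 (200nM […]) forskolin-analogue stimulation, 30 min at room temperature, with Ro20-1724 present at 0.1 mM final.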

[19] = biological target: D(2) dopamine receptor (Homo sapiens) (UniProt P14416); assay: Dopamine D2 receptor (DRD2) small molecule antagonists, cell-based qHTS assay (AID 1963595; active means well fitted inhibition curve with a large enough effect in the signal ratio in the repeat runs, with a control signal flat; the % refers to the signal ratio)
In short: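 HEK293 cells stably expressing DRD2, preincubated with 0.1 mM Ro20-1724 and compounds 10 min, were stimulated with 200 nM NKH477 plus 12 nM quinpirole for 30 min at room temperature; cAMP measured by HTRF (665/620 nm).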

[20] = biological target: Muscarinic acetylcholine receptor M1 (Homo sapiens) (UniProt P11229); assay: Cholinergic receptor muscarinic 1 (CHRM1) small molecule agonists, cell-based qHTS assay (AID 1963589); further: nearly all actives have a fitted effect of over 35% in size
In short: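 Agonist-mode calcium-flux screen: compounds at 15 concentrations, three independent runs, were pin-transferred onto dye-loaded human CHRM1-CHO cells. Fluorescence was then recorded kinetically every second over minutes.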
On the % scale 0 is the no-effect control and ±100 the full control effect.

C=CCOc1c(Br)cc(C(C)(C)c2cc(Br)c(OCC=C)c(Br)c2)cc1Br
inactive: Potency [1] | Potency [2] | Potency [3] | outcome [4] | outcome [5] | Potency [6] | Potency [7] | Potency [8] | Potency [9] | Potency [10] | Potency [11] | Potency [12] | Potency [13] | Potency [14] | Potency [15] | Potency [16] | Potency [17] | Potency [18] | Potency [19]

C=CC1CO1 (stereo not given)
inactive: Potency [1] | Potency [2] | Potency [3] | outcome [4] | outcome [5] | Potency [6] | Potency [7] | Potency [8] | Potency [9] | Potency [10] | Potency [11] | Potency [12] | Potency [13] | Potency [14] | Potency [20] | Potency [17] | Potency [18] | Potency [19]

Nc1ccc(Cl)cc1[N+](=O)[O-]
inactive: Potency [1] | Potency [2] | Potency [3] | outcome [4] | outcome [5] | Potency [6] | Potency [7] | Potency [8] | Potency [9] | Potency [10] | Potency [11] | Potency [12] | Potency [13] | Potency [14] | Potency [15] | Potency [16] | Potency [17] | Potency [18] | Potency [19]

CCCCN1C=CN(C)C1
inactive: activity change, negative = cytotoxicity [1] 3.2% [at 19 µM] | activity, positive = activation [2] 5.6% [at 19 µM] | activity change [3] 1.08% [at 11.8 µM, active compounds read high] | activation [4] 2.8% [at 15.8 µM] | activation [5] 0.0752% [at 11.8 µM] | activation [6] -0.103% [at 13.5 µM] | activation [7] 0.456% [at 13.6 µM] | activity change, negative = cytotoxicity [8] -6.5% [at 13.5 µM] | activity change, negative = cytotoxicity [9] 1.05% [at 13.5 µM] | activity change, negative = cytotoxicity [10] -5.52% [at 13.5 µM] | activation [11] -0.772% [at 13.5 µM] | activity, negative = inhibition [12] -10.9% [at 12.7 µM] | activation [13] 7.66% [at 15.9 µM] | activity, negative = inhibition [14] 0.644% [at 12.6 µM] | activation [15] -0.578% [at 19 µM] | activity change, negative = inhibition [16] -0.722% [at 18.9 µM] | activity change, negative = inhibition [17] 3.2% [at 19 µM] | activity change, negative = inhibition [19] 2.35% [at 18.9 µM]

O=C(O)CCCc1c[nH]c2ccccc12
inactive: Potency [1] | Potency [2] | Potency [3] | outcome [4] | outcome [5] | Potency [6] | Potency [7] | Potency [8] | Potency [9] | Potency [10] | Potency [11] | Potency [12] | Potency [13] | Potency [14] | Potency [20] | Potency [17] | Potency [18] | Potency [19]

COc1ccccc1Oc1c(NS(=O)(=O)c2ccc(C(C)(C)C)cc2)nc(-c2ncccn2)nc1OCCO
inactive: Potency [1] | Potency [3] | outcome [4] | outcome [5] | Potency [6] | Potency [7] | Potency [8] | Potency [9] | Potency [10] | Potency [11] | Potency [12] | Potency [13] | Potency [14] | Potency [20] | Potency [16] | Potency [18] | Potency [19]
active: Potency [2] 33.5 µM

COC[C@H](c1ccc(C(F)(F)F)cc1)N1CCN(C2(C)CCN(C(=O)c3c(C)ncnc3C)CC2)C[C@H]1C
active: Potency [14] 5.16 µM
inactive: Potency [1] | Potency [2] | Potency [3] | outcome [4] | outcome [5] | Potency [6] | Potency [7] | Potency [8] | Potency [9] | Potency [10] | Potency [11] | Potency [12] | Potency [13] | Potency [20] | Potency [17] | Potency [18] | Potency [19]

CCCCCCCCC=O
inactive: Potency [1] | Potency [2] | Potency [3] | outcome [4] | outcome [5] | Potency [6] | Potency [7] | Potency [8] | Potency [9] | Potency [10] | Potency [11] | Potency [12] | Potency [13] | Potency [14] | Potency [20] | Potency [17] | Potency [19]
